Source: PubChem BioAssay
The entries come from a sample that favours hits as a whole.
ST2 inh: inhibitors of human ST2 (IL1RL1) binding to IL-33, primary screen, biochemical, AlphaLISA; AlphaLISA ST2-Fc/biotin-IL-33 interaction, 1 h; inhibition, % for hits at 17 µM; 2.3% of 78,000 active; in the data active = inhibition above about 30%
Target sequence (Q01638 whole entry, looked up): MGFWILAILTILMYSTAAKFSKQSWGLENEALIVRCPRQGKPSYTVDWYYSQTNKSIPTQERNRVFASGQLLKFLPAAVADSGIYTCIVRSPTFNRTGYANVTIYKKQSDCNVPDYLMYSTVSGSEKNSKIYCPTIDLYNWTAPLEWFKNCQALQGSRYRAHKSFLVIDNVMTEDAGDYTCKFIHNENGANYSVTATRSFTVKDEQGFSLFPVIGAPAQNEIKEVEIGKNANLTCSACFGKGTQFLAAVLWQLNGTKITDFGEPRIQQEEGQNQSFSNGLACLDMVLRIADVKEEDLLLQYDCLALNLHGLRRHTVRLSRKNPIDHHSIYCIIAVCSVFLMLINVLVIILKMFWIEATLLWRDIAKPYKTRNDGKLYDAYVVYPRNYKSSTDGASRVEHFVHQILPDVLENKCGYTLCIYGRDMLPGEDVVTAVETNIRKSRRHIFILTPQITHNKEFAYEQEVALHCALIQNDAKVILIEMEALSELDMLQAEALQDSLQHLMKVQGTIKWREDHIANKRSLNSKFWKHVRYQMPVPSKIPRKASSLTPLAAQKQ
* = called active by the depositor; i = inactive.

SMILES	ST2 inh
CC(C)c1ccccc1NS(=O)(=O)c1ccc(F)cc1	i
Cc1cc(Nc2ccc(O)cc2)n2c(nc3ccccc32)c1C#N	33%*
CCN(CC)S(=O)(=O)c1cc(Br)cc2c1N(C(=O)C1CC1)CC2	i
COc1ccccc1/C=C/C1=NC(=C\c2cccc([N+](=O)[O-])c2)/C(=O)O1	i
Cn1cnc(S(=O)(=O)N2CC[C@@H](c3ccc4c(c3)OCO4)[C@H](O)C2)c1	i
Cc1cc(C)n(-c2ccc(NC(=O)C3CCN(C(=O)CCCc4cccs4)CC3)cc2)n1	i
COCC(=O)NC[C@@H]1C=C(C)[C@H](CC(=O)O)C[C@H]1C(C)C	32%*
COc1ccc2nc(C)cc(Nc3ccccc3OC)c2c1	i
O=C(COc1ccccc1Cl)NC1CCCCCC1	i
COc1cccc(-c2nc3cc(N=Cc4ccc([N+](=O)[O-])cc4)ccc3o2)c1	i
COc1cccc(C2CCCCN2Cc2nc(COc3ccccc3)no2)c1 (stereo not drawn)	i
O=Cc1ccc(OCc2cccc(F)c2)cc1	i
COc1ccc(N2CCN(CCCNC(=O)c3cccn3-c3nnc(N4CCCCC4)s3)CC2)cc1	31%*
CCNC(=O)N[C@H]1CC[C@]2(C)CCC([C@H](C)C(=O)N(CCOC)CCOC)[C@H](O)[C@H]2[C@@H]1C (stereo partly drawn)	i
O=C(O)C1CCN(c2nc(-c3ccc(Br)cc3)cs2)CC1	i
O=C1c2cccc3cccc(c23)C(=O)N1CCNCCO	i
CC(C)(C)C(=O)Nc1c(C(=O)Nc2ccc(F)cc2)oc2ccccc12	i
COC(=O)[C@]1(O)C[C@@H](O)[C@@H](O)[C@H](OC(=O)/C=C/c2ccc(O)c(O)c2)C1	i
COc1ccc(CCN2C(=O)CCC2(C)C(=O)NC2CCCCC2)cc1OC (stereo not drawn)	i
COc1ccc(N2CCN(Cc3cccnc3)CC2)cc1	i
COc1ccc(Cn2cnc(Sc3nc4c(c(=O)n(C)c(=O)n4C)n3C)n2)cc1[N+](=O)[O-]	i
CCCCc1ncc(CN2CCc3[nH]cnc3C2c2cccc(O)c2)[nH]1 (stereo not drawn)	37%*
CCOc1ccccc1NS(=O)(=O)c1cc([N+](=O)[O-])ccc1C	i
COc1cc2c(cc1OC)CN(Cc1ccsc1)CC2	i
O=C(Cc1cn2ccsc2n1)NCCc1nc2c(s1)CCCC2	i
SMILES	ST2 inh
CCc1ccccc1-c1nc(OC)nc(OC)n1	i
Cc1cc(N(C)C)nc(N2CCN(S(=O)(=O)c3ccccc3)CC2)n1	i
CC(C)(O)C#Cc1ccc(-c2nccn2-c2ccccc2CCO)cc1	i
CCOC(=O)C1(Cc2ccccc2)CCCN(C(=O)C#Cc2ccccc2)C1 (stereo not drawn)	42%*
Cc1ccc(-c2csc(/C(C#N)=C/c3ccccc3[N+](=O)[O-])n2)c(C)c1	57%*
COc1ccc(CC(=O)N2CCC3(CC2)CC3C(=O)NCCCc2ccccc2)cc1OC (stereo not drawn)	i
Cc1c(C(=O)NC2CCCCC2)oc2ccc(S(=O)(=O)N3CCCCCC3)cc12	i
COc1cccc(C(=O)Nc2cc3c(cc2C(=O)c2ccccc2Br)OCCO3)c1	i
O=C(CCS(=O)(=O)c1cccc2nonc12)NCCc1ccccc1	i
Cc1ccc(-n2ncc3c(N4CCCCCC4)ncnc32)c(C)c1	i
C/C(Cl)=C\CN1C(=O)C(=O)c2cc(C)ccc21	i
O=[N+]([O-])C([N+](=O)[O-])=S(c1ccccc1)c1ccccc1	i
COc1ccc(-n2nc(C(=O)O)c3ccccc3c2=O)c(OC)c1	i
C[n+]1cccc(C2CCCCN2C(=O)c2ccccc2)c1 (stereo not drawn)	i
CC(C)NC(=O)NC[C@H]1O[C@@H](CO)[C@@H](O)[C@H]1N1CCN(c2cccc(C(F)(F)F)c2)CC1	44%*
O=C(Cc1ccccc1)Nc1cccc(Cl)c1	i
COc1ccc(S(=O)(=O)N=C2C=CC(=O)c3ccccc32)cc1	39%*
CCCCn1ncc(C)c1NC(=O)[C@H]1CCCO1	i
O=C(Nc1ccc(=O)n2c1[C@@H]1C[C@@H](CN(C(=O)COc3ccccc3)C1)C2)C1CCCCC1	i
CC(=O)N(CN1C(=O)c2cc(Cl)c(Cl)cc2C1=O)c1ccccc1	i
C=CCc1ccc(OCCOc2ccc(C=O)cc2OC)c(OC)c1	i
COc1ccc(C2=Nn3c(nnc3-c3ccccc3)SC2)cc1	i
O=[N+]([O-])c1ccc(O)c(C=Nc2ccc3oc(Cc4ccccc4)nc3c2)c1	48%*
Cc1ccc(CNS(=O)(=O)c2ccc(Br)s2)cc1	i
CC(=O)NCC(CN1CCOCC1)([N+](=O)[O-])[N+](=O)[O-]	i
Cn1c(=O)c2nc3ccc(N)cc3nc2n(C)c1=O	i
O=c1oc(-c2ccccc2Cl)nc2ccc(Br)cc12	i
Cc1ccc2oc(-c3cc(N)ccc3O)nc2c1	45%*
O=C(Cn1cnc2sc3c(c2c1=O)CCCC3)N1CCN(c2ccccc2Cl)CC1	i
